Rows were chosen to be rich in hits. Some 11% of all compounds tested hit in one or more screens of this group.
IMPase cell inh = membrane-permeable compound that blocks inositol monophosphatase | P97697 | CHO-M1 cells, IP1 accumulation, HTRF TR-FRET ratio | inhibition (IP1 accumulation), % at 46.1 µM | 120,000 tested, under 10 active | AID 901; active means well fitted curve in the direction sought with a large enough effect in the signal ratio, not every such curve was filed as active; inconclusive means small, poorly fitted or top-dose-only effect, or a change in a side signal; inactive means no such curve, though single readings can be large or run the other way; the % refers to the signal ratio;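 further: cells stimulated with carbachol in lithium chloride buffer; higher means more IMPase inhibition seen as more IP1 and lower FRET ratio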
Target sequence (P97697 whole entry, looked up): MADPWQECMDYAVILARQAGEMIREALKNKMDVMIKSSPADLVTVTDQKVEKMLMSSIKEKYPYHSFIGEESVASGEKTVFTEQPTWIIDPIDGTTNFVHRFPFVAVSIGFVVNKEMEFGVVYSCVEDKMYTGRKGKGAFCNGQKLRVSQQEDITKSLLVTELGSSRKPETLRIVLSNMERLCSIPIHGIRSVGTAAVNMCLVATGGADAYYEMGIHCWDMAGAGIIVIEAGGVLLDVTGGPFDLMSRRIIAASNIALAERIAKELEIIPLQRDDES
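Measured: the HTRF emission ratio (665/620 nm) plus the 620 nm donor channel, each fitted to the Hill equation to give AC50. Cells were CHO-M1 given compounds up to 46 uM and a 30 min carbachol stimulation at 37C.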
PNC inhibitor = perinucleolar compartment assembly inhibition. PC3M PTB-GFP, PNC prevalence imaging, 16 h; active compounds read low. activity change (PNC), negative = inhibition, % at 10 µM. hit rate 3.1% among 140,000;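 active means readout at or below -70, meaning at least 70% loss of cells showing the perinucleolar compartment, a nuclear body marking cancer cells; inconclusive means readout between -30 and a set limit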
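Read-out is percentage of cells bearing a perinucleolar compartment, from automated 20x imaging of fixed, Hoechst-stained PC3M PTB-GFP cells. Cells were seeded 4 h, then exposed 16 h to compound (23 nl of library stock) in duplicate plates.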
HPGD block = inhibitors of human 15-hydroxyprostaglandin dehydrogenase (HPGD); P15428; purified HPGD, NADH fluorescence kinetic, PGE2 substrate; Potency, µM, usual class: inhibitors; hit rate 4.3% among 150,000; AID 894
Target sequence (P15428 whole entry, looked up): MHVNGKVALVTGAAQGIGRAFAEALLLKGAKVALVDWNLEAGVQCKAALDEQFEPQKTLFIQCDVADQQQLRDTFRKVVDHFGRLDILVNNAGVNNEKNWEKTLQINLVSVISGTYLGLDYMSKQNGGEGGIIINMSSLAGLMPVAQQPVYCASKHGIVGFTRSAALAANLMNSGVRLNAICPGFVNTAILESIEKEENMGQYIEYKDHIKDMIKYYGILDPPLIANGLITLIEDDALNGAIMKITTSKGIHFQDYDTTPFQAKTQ
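NADH formation kinetics: reaction with 30 uM PGE2 and 1 mM NAD+ (final), 20 nM enzyme, Tris-HCl pH 8 with Tween 20, after 15 min compound preincubation at room temperature. Fluorescence change, last versus first of five reads.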
ALDH1A1 inh = ALDH1A1 (human) enzyme inhibition. P00352. Purified ALDH1A1, NADH fluorescence, propionaldehyde substrate. Potency, µM (doses to about 75.3 µM), actives largely listed as inhibitors. hit rate 7.3% among 220,000. AID 1030
IMPase Li cell = cell-permeable IMPase inhibitors with lithium potentiation. CHO-M1 cells, IP1 TR-FRET (IP-One), carbachol + lithium. Potency, µM (highest dose often 59.4 µM), hits mostly inhibitors. hit rate 0.35% among 210,000. AID 1457; active means well fitted inhibition curve with a large enough effect; inconclusive means small, poorly fitted or top-dose-only effect; inactive means no such curve, though single readings can be large or run the other way;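 further: IP1 builds up when IMPase is blocked and the TR-FRET signal falls; nearly all actives have a fitted effect of over 50% in size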
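Readout is a homogeneous TR-FRET IP1 immunoassay (Ex 320, Em 665 and 620), where raised cytosolic IP1 lowers signal. Cells were CHO-M1 treated 30 min at 37C with test compounds plus a little lithium; AC50 values came from Hill-equation fitting.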
Of the large screens only hits and unclear results are named; the others gave an inactive call; ! = a repeat was not active. Unless noted, the call rests on the fitted dose curve; in most records, active means well fitted inhibition curve with a large enough effect (not every such curve was filed as active); inconclusive means small, poorly fitted or top-dose-only effect, or another doubt; inactive means no such curve, though single readings can be large or run the other way.

O=C(CNc1ccc2ccccc2c1)N/N=C/c1cc2ccccc2nc1Cl	ALDH1A1 inh 22.4µM (no result: IMPase cell inh)
O=C1NC(c2cccc(Br)c2)=N/C1=C\c1ccco1	HPGD block inconclusive, ALDH1A1 inh 11µM (no result: IMPase cell inh)
CSC1=C(C#N)C(c2ccccc2Cl)C2=C(N1)c1ccccc1C2=O (configuration not stated)	HPGD block inconclusive, ALDH1A1 inh inconclusive
Cc1ccc(S(=O)(=O)NC(=O)c2cccn2C)cc1	PNC inhibitor inconclusive
O=C(NC(NC(=S)Nc1c(Cl)cccc1Cl)C(Cl)(Cl)Cl)c1cccc([N+](=O)[O-])c1 (configuration not stated)	PNC inhibitor inconclusive, ALDH1A1 inh 18µM (no result: IMPase cell inh)
COc1cc(/C=C(\C#N)C(=O)c2c(C)[nH]c3ccccc23)cc(OC)c1OC	ALDH1A1 inh 8.9µM (no result: HPGD block, IMPase Li cell)
Cc1ccc(S(=O)(=O)N2c3ccccc3OCC2c2ccccc2)cc1 (configuration not stated)	PNC inhibitor -100
CC(C)OC(=O)[C@@H]1CC[C@H](C)[C@@H](CCCCO)O1	none (no result: IMPase cell inh, PNC inhibitor)
CS(=O)(=O)N1CCC[C@@]2(CCN(C(=O)Nc3ccccc3)C2)C1	none (no result: IMPase cell inh, PNC inhibitor)
CC(C)(N)CO[C@H]1C[C@H]2CC[C@@]1(C)C2(C)C	none (no result: IMPase cell inh, PNC inhibitor)
O=c1oc2ccccc2cc1-c1nc2ccccc2o1	HPGD block inconclusive, ALDH1A1 inh inconclusive
CC(=O)Nc1c(O)nc(SCC(=O)Nc2ccc(C(C)=O)cc2)[nH]c1=O	ALDH1A1 inh 11µM
O=C(COC(=O)c1cccc([N+](=O)[O-])c1)c1ccc(OCc2ccccc2)cc1	PNC inhibitor -116, ALDH1A1 inh 14µM (no result: IMPase cell inh)
Cc1ccc(O)c(C(=O)c2cnc3c(c2)CN(C)C(=O)N3)c1	PNC inhibitor inconclusive, HPGD block 28.2µM, ALDH1A1 inh 25.1µM
Cc1csc(SCC(=O)c2c(N)n(C)c(=O)n(C)c2=O)n1	none
Cc1ccc(CN2C(=O)C(C)Oc3ccccc32)cc1 (configuration not stated)	none (no result: IMPase cell inh, PNC inhibitor, HPGD block)
CCNC(=S)N=Nc1c(O)[nH]c2ccc([N+](=O)[O-])cc12	none (no result: IMPase cell inh, PNC inhibitor, HPGD block)
O=C(Cn1c(=O)oc2cc(S(=O)(=O)N3CCCC3)ccc21)NCc1ccccn1	PNC inhibitor inconclusive, ALDH1A1 inh 18µM
COc1ccc(-c2noc(-c3ccccc3Cl)n2)cc1OC	PNC inhibitor inconclusive, ALDH1A1 inh inconclusive, IMPase Li cell 8.9µM
CC(=O)c1c(C)nc2ccccn12	none
COCC1=C2c3ccccc3[C@H](C[N+](=O)[O-])C(C(=O)OC)(C(=O)OC)C[C@@H]2n2c(=O)n(-c3ccccc3)c(=O)n2C1	none (no result: IMPase cell inh, PNC inhibitor)
CC1=CC(C)(C)N(S(=O)(=O)c2ccc(F)cc2)c2ccccc21	PNC inhibitor inconclusive
CCOC(=O)N1CCC(N2CC34C=CC(O3)C(C(=O)O)C4C2=O)CC1 (configuration not stated)	PNC inhibitor -108
Fc1cccc(Cl)c1Cn1nnc2c(N3CCC4(CC3)OCCO4)ncnc21	PNC inhibitor inconclusive, ALDH1A1 inh 16µM
O=C1N=C(N2CCC(Cc3ccccc3)CC2)S/C1=C/c1cn[nH]c1-c1ccccc1	HPGD block 25.1µM
O=c1cc(CO)oc(C(Nc2ccccn2)c2ccsc2)c1O (configuration not stated)	HPGD block inconclusive, ALDH1A1 inh inconclusive
COCCOC(=O)c1cc(C(=O)c2cc(Cl)ccc2O)coc1=N	none (no result: IMPase cell inh, PNC inhibitor, HPGD block)
Nc1c(C(=O)NC2CC2)sc2nc3c(c(-c4ccco4)c12)CC/C3=C/c1ccco1	HPGD block 16µM, ALDH1A1 inh 16µM (no result: IMPase cell inh)
Cc1cccc(NC(=O)CSc2nc(NS(=O)(=O)c3ccccc3)cc(=O)[nH]2)c1	ALDH1A1 inh 28µM (no result: IMPase cell inh, PNC inhibitor, HPGD block)
CC1(C)CC(=O)C(C(C#Cc2ccccc2)C2=C(O)CC(C)(C)CC2=O)=C(O)C1	HPGD block 7.94µM, ALDH1A1 inh 6.31µM
Cc1ccc(/C=N/n2c(-c3ccco3)n[nH]c2=S)s1	PNC inhibitor -113, HPGD block 13µM, ALDH1A1 inh 11µM
COc1ccc(CCNC(=O)CCN2C(=O)c3cccc4cccc(c34)C2=O)cc1OC	none (no result: IMPase cell inh, PNC inhibitor, HPGD block)
Cc1occc1C(=O)N1CCN(S(C)(=O)=O)CC1	ALDH1A1 inh 20µM
CN(C)S(=O)(=O)n1cnc(-c2ccccc2)c1-c1ccccc1	PNC inhibitor -117
O=C(Nc1cccc(Cl)c1)N1CCN(Cc2ccccc2)CC1	IMPase cell inh inconclusive, PNC inhibitor -96
CCn1c(C(=O)NCCCN2CCc3ccccc3C2)cc2sccc21	PNC inhibitor inconclusive

Screening data as filed in PubChem BioAssay.
